About 83,000 compounds went through this panel and 20% of them were active in at least one assay; those are over-represented in the sample as a whole.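 Interpretation: 100, growth as untreated; towards 0, rising growth inhibition; 0, no net growth; 0 to -100, cell death. Compounds scoring below 10 were considered active.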 Calls of active or inactive are those of the source.
Legend:
Test in all cases: NCI-60 one-dose screen, 48 h (100 = growth as untreated, 0 = no growth, -100 = all killed)
Conditions in all cases: 10 µM unless noted
[1] = tested on: T-47D breast
[2] = tested on: BT-549 breast
[3] = tested on: MDA-MB-435 melanoma
[4] = tested on: SW-620 colon
[5] = tested on: MCF7 breast
[6] = tested on: HCT-116 colon
[7] = tested on: HCC-2998 colon
[8] = tested on: KM12 colon

Measured: growth

COc1cc2c3c(c4c5ccccc5[nH]c4c2c(OC)c1OC)C(=O)N(CCN1CCCCC1)C3=O
inactive: [1] 59.5% | [2] 96.6% | [3] 33.7% | [7] 22.3%
active: [4] -66.4% | [5] -56.3% | [6] -85.6% | [8] -20%

O=[N+]([O-])c1ccccc1Sc1ccccc1[N+](=O)[O-]
inactive: [1] 81.5% | [2] 100% | [3] 103% | [4] 110% | [5] 108% | [6] 94.9% | [7] 97.5% | [8] 92.6%

Nc1nc2ccccc2c2c(=O)c3cc(Cl)ccc3sc12
inactive: [1] 45.3% | [2] 105% | [3] 101% | [4] 117% | [5] 27.2% | [6] 88.7% | [7] 97.5% | [8] 12.9%

CCOC(=O)C/C(=N\Nc1cc(=O)[nH]c2ccc(C)cc12)C(=O)OCC
inactive: [1] 107% | [2] 108% | [3] 98.6% | [4] 94.8% | [5] 94.8% | [6] 99.7% | [7] 102% | [8] 100%

CS(=O)(=O)c1ccc(-c2nc3ccccc3n2CC(=O)N/N=C/c2ccccc2)cc1
inactive: [1] 82.4% | [2] 95.9% | [3] 97.2% | [4] 103% | [5] 89.3% | [6] 81% | [7] 98.9% | [8] 107%

COCC(=O)Oc1cc(-c2ccc(C)cc2C)c(OC(=O)COC)c(-c2ccc(C)cc2C)c1
inactive: [1] 43.7% | [2] 56.6% | [3] 59.6% | [4] 43.2% | [5] 41% | [6] 17.7% | [7] 88% | [8] 44.8%

O=C(/C=C/c1ccccc1)c1cccc2ccccc12
active: [4] 9.3%
inactive: [1] 32.9% | [2] 62.5% | [3] 16.8% | [5] 11.6% | [6] 32% | [7] 48.3% | [8] 37.4%

CC1(C)CC[C@]23CC[C@]4(C)[C@H](CC[C@@H]5[C@@]6(C)CCNCC(C)(C)[C@@H]6CC[C@]54C)[C@H]2[C@H]1OC3
inactive: [1] 77.8% | [2] 94.2% | [3] 86.5% | [4] 49.9% | [5] 91.5% | [6] 55% | [7] 28.6% | [8] 81.4%

Cc1ncc(C(=O)Nc2ccc(CN3CCN(C)CC3)c(C(F)(F)F)c2)cc1C#Cc1cnc(N)c2ccc(C#N)cc12
active: [3] -28.4% | [4] 6.41% | [6] -19.9% | [8] 3.87%
inactive: [1] 19% | [2] 43.5% | [5] 11.5% | [7] 34.1%

CCOC(=O)c1c(NC(=O)c2ccccc2)sc2c3c(ccc12)OCN(C)C3
active: [1] -10.1% | [3] -88.5% | [4] -42.3% | [5] -50.6% | [6] -20.9% | [7] -85% | [8] 8.58%
inactive: [2] 62.2%

c1ccc(Nc2nc3c(s2)CCc2c[nH]cc2-3)nc1
inactive: [1] 11% | [2] 95.4% | [3] 110% | [4] 102% | [5] 65.1% | [6] 72.2% | [7] 103% | [8] 92.3%

C=C1SC(=Nc2ccccc2Cl)N(C(=O)c2sc3ccccc3c2Cl)C1(C)C
inactive: [1] 34.7% | [2] 85.2% | [3] 99.1% | [4] 68% | [5] 21.2% | [6] 54% | [7] 72.9% | [8] 29%

COC(=O)c1c2c(c(C)[n+]([O-])c1C)C(=O)C(NCc1ccccc1)=CC2=O
active: [1] 5.63% | [3] -61.4% | [4] 9.9% | [5] -33.9% | [6] 7.3%
inactive: [2] 71.5% | [7] 16.9% | [8] 26.4%

COC12C=C/C(=C(/C(=O)OCc3cncnc3)C(=O)CCCCCCCCC3(OC)C=C/C(=C(/C(=O)OCc4cncnc4)C(=O)CCCCCCCC1)O3)O2
inactive: [1] 10.2%
active: [2] -10.2% | [3] -49.8% | [4] 4.94% | [5] 3.84% | [6] -63.8% | [7] -77.5% | [8] -89.2%

COc1cc(C=Nc2oc(-c3ccccc3)c(-c3ccccc3)c2C#N)cc(CN2CCCC2)c1O
inactive: [1] 85.7% | [2] 109% | [3] 104% | [4] 95.9% | [5] 96.4% | [6] 95.4% | [7] 111% | [8] 102%

CN(C)CCCn1c2c(c3ccncc3c1=O)C(=O)c1ccccc1-2
active: [1] -12.3% | [2] 3.87% | [3] 7.89% | [4] -28.1% | [5] 1.65% | [6] -18.7% | [8] -12.6%
inactive: [7] 25.6%

CNCC[C@H](Oc1cccc2ccccc12)c1cccs1
inactive: [1] 99.9% | [2] 94.2% | [3] 88.5% | [4] 106% | [5] 78.1% | [6] 68.8% | [7] 79% | [8] 109%

OC1CSSC1Cn1cnc2c(Nc3ccc(OCc4cccc(F)c4)c(Cl)c3)ncnc21 (stereo unspecified)
active: [3] -77.1% | [4] -20.3% | [5] -60.1% | [6] -33.1% | [7] -81.7% | [8] -60.3%
inactive: [1] 19.8% | [2] 52.9%

C=C(C)[C@@H]1CC[C@]2(C(=O)N3CCNCC3)CC[C@]3(C)[C@H](CC[C@@H]4[C@@](C)(CCC(=O)N5CCNCC5)[C@H](C(=C)C)CC[C@]43C)[C@@H]12
active: [4] -14.4% | [6] -56.1%
inactive: [1] 103% | [2] 88.5% | [3] 74% | [5] 26.4% | [7] 81% | [8] 51.2%

Nc1nc(N)c2c(n1)NC(c1cccc(Nc3ccnc4cc(C(F)(F)F)ccc34)c1)CC(c1ccc3c(c1)OCO3)=N2 (stereo unspecified)
active: [3] 9.59%
inactive: [1] 90.6% | [2] 112% | [4] 54.6% | [5] 33.3% | [6] 39.9% | [7] 75.7% | [8] 38.6%

C=C(C)[C@@H]1CC[C@]2(C(=O)N3CCN(C)CC3)CC[C@]3(C)[C@H](CC[C@@H]4[C@@](C)(CCC(=O)O)[C@H](C(=C)C)CC[C@]43C)[C@@H]12
inactive: [1] 85.7% | [2] 96.8% | [3] 93.6% | [4] 99.7% | [5] 82.8% | [6] 68.2% | [7] 93.8% | [8] 68.7%

CC1=C2CC/C(C)=C/CC[C@]3(C)O[C@H]3CC/C(C)=C/[C@H]2OC1
inactive: [1] 86% | [2] 106% | [3] 98.7% | [4] 107% | [5] 105% | [6] 101% | [7] 99.6% | [8] 120%

COC1/C=C/OC2(C)Oc3c(C)c(O)c4c(O)c(c(/C=N/N(c5ccccc5)c5ccccc5)c(O)c4c3C2=O)NC(=O)C(C)=C/C=C/C(C)C(O)C(C)C(O)C(C)C(OC(C)=O)C1C (stereo unspecified)
inactive: [2] 88.9% | [3] 67.9% | [5] 32.8% | [6] 38.7% | [7] 71.1% | [8] 55.6%
active: [1] -3.9% | [4] 4.75%

CC1SC(c2ccccc2O)N(NC(=O)CCC(=O)c2nc3ncccc3[nH]2)C1=O (stereo unspecified)
inactive: [1] 93.6% | [2] 122% | [3] 102% | [4] 92.6% | [5] 98.7% | [6] 91.2% | [7] 92.9% | [8] 95.2%

COC(=O)c1ccc2c(c1)c1c(C)c3cnccc3c(C)c1n2C
active: [1] -21.6% | [2] -4.33% | [3] 6.89% | [4] -6.12% | [5] -37.1% | [6] -59.8% | [7] 1.42% | [8] 1.9%

CS(=O)(=O)Nc1cc(-c2ccc3ncnc(Nc4ccc5c(cnn5Cc5ccccc5F)c4)c3c2)cnc1Cl
inactive: [2] 14.6% | [3] 43.6% | [4] 46.8% | [5] 13.9% | [6] 60.4% | [7] 59.3% | [8] 71.5%
active: [1] -4.36%

CCN(CC)CCCC(Cc1ccccc1)Nc1c2ccc(Cl)cc2nc2ccc(OC)cc12 (stereo unspecified)
active: [1] -6.99% | [3] -66.5% | [5] -9.45% | [7] -72.1%
inactive: [2] 53.3% | [4] 13.2% | [6] 14.6% | [8] 45.3%

O=C(/C=C/c1ccccc1)N(C1CCCCC1)C1CCCCC1
inactive: [1] 69.2% | [2] 77.3% | [3] 99% | [4] 92.4% | [5] 88.4% | [6] 57.6% | [7] 92.4% | [8] 95.1%

COc1cc(-c2ccc[nH]2)[nH]c1/C=C1\N=C(C)C(CC(=O)OCC(C)(C)C)=C1C
active: [1] -58.7% | [2] -87.7% | [3] -81.9% | [4] -64.6% | [5] -74.1% | [6] -90.4% | [7] -81.4% | [8] -90%

COc1ccc(C(O)c2cc3c(N)c(C(=O)Nc4cccc5ccccc45)sc3nc2C)cc1 (stereo unspecified)
active: [2] 8.08% | [3] -17.1% | [6] 6.27% | [7] -38.8% | [8] -6.56%
inactive: [1] 44.2% | [4] 18.8% | [5] 11.3%

CCCOC(=O)Nc1nc2ccc(SCC)cc2s1
inactive: [1] 84.8% | [2] 85.5% | [4] 52.5% | [5] 43.7% | [6] 62.8% | [7] 79.7% | [8] 58.6%
active: [3] 3.85%

COc1ccc(/C=C/C(c2cc(OC)c(OC)c(OC)c2)n2cncn2)cc1O (stereo unspecified)
inactive: [1] 34.4% | [2] 36.6% | [4] 27.6% | [5] 21.2% | [6] 10.5% | [7] 67.7% | [8] 26.7%
active: [3] -33%

Source: PubChem BioAssay (NCI)
